Results: PubChem BioAssay
The source made the active and inactive calls. Unless noted, how the calls were made is not given here.

Experiments:
[1] = system: XIP peptide (Xip251-270) binding; test: small-molecule binders of XIP peptide, primary screen, biochemical, small-molecule microarray, fluorescence 635/667 nm, 0.1 µg/mL protein (AID 1182); details: fluorescent protein binding, 635 nm, higher = more signal, called active from +8 up or from −8 down
XIP peptide (Xip251-270) = test: small-molecule binders of XIP peptide, primary screen, biochemical, small-molecule microarray, fluorescence 635/667 nm, 0.5 µg/mL protein (AID 1183); details: small-molecule microarray binding, fluorescence 635 nm; higher = more signal
[2] = Plasmodium falciparum growth inhibition, primary screen, strain 3D7, DAPI fluorescence, 100 nL (AID 1184);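 further: parasites grown inside human red blood cells in medium with human serum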; details: P. falciparum 3D7 growth, 3 d, higher = more signal
[3] = biological target: Homeobox protein Hox-A13 (Mus musculus) (UniProt Q62424); test: inhibitors of HoxA13-DNA binding, primary screen, biochemical, fluorescence polarization, labeled oligonucleotide (AID 1185); details: 15 min, higher = more signal, called active from +8 up or from −8 down
[4] = inhibitors of hydroxyurea-induced Chk1 phosphorylation, primary screen, imaging, HeLa, phospho-Chk1 antibody, percent positive cells (AID 1186); details: hydroxyurea-induced phospho-Chk1 immunofluorescence imaging, higher = more signal
[5] = inhibitors of hydroxyurea-induced Chk1 phosphorylation, primary screen, imaging, HeLa, phospho-Chk1 nuclear intensity (AID 1187); details: hydroxyurea-induced phospho-Chk1 immunofluorescence imaging, higher = more signal

Sequence of Homeobox protein Hox-A13 (Mus musculus) (Q62424 whole entry, looked up): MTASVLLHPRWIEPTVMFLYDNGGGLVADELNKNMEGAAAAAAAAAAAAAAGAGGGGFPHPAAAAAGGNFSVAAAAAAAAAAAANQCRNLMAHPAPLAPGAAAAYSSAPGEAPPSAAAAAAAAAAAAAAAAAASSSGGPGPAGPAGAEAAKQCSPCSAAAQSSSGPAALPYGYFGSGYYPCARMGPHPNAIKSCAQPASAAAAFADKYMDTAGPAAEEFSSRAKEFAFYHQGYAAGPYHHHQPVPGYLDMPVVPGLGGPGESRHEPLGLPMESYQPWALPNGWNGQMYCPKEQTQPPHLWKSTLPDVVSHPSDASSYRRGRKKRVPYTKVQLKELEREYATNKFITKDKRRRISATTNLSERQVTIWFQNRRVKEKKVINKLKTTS

Q: For `CN(C)C(=O)[C@@]1(Cc2ccccc2)COC(c2ccc(OCCCO)cc2)=N1`, which composite z-score [1] is on record?
A: 0.205 (inactive)

Q: And the composite z-score (XIP peptide (Xip251-270))?
A: 0.845

Q: And the z-score [2]?
A: -0.627

Q: What about the z-score [3] of the same compound?
A: -6.02 (inactive)

Q: What about the z-score [4] of the same compound?
A: -1.01 (inactive)

Q: And the z-score [5]?
A: -1.03 (inactive)

Q: Which results are given for `COC(=O)[C@@]1(Cc2ccc(OC)cc2)[C@H]2c3cc(C(=O)N4CCCC4)n(Cc4ccc(S(C)(=O)=O)cc4)c3C[C@H]2CN1C(=O)c1ccccc1`?
A: composite z-score [1]: 0.807 (inactive); composite z-score (XIP peptide (Xip251-270)): 0.511; z-score [2]: -1.42; z-score [3]: -3.91 (inactive); z-score [4]: 0.364 (inactive); z-score [5]: 0.202 (inactive)

Q: Which composite z-score [1] does the source give for `C=CCNC(=O)[C@@H]1[C@H]2C(=O)O[C@H](c3ccccc3)[C@H](c3ccccc3)N2[C@H](c2ccc(O)cc2)[C@@]12C(=O)Nc1ccc(C#CCC(C(=O)OC)C(=O)OC)cc12` here?
A: 1.03 (inactive)

Q: And the composite z-score (XIP peptide (Xip251-270))?
A: 0.729

Q: And the z-score [2]?
A: -1.84

Q: And the z-score [3]?
A: -2.97 (inactive)

Q: What about the z-score [4] of the same compound?
A: -0.267 (inactive)

Q: What about the z-score [5] of the same compound?
A: -0.625 (inactive)

Q: For `C=CCC(OC(C)=O)[C@@H]1[C@@H](N(Cc2cccc3ccccc23)C(=O)c2cccc3ccccc23)c2cc(OCCCO)ccc2N1C(=O)c1ccc2ccccc2c1` (stereo partly specified), which composite z-score [1] is on record?
A: 0.25 (inactive)

Q: And the composite z-score (XIP peptide (Xip251-270))?
A: 0.012

Q: What about the z-score [2] of the same compound?
A: -2.41

Q: And the z-score [3]?
A: -1.18 (inactive)

Q: And the z-score [4]?
A: -0.534 (inactive)

Q: And the z-score [5]?
A: -0.158 (inactive)

Q: With `CN1C(=O)C2C=CC(C(O)c3ccc(F)cc3)N(NC(=O)OC(C)(C)C)C2C1=O` (stereo unspecified) as the compound, how does the composite z-score [1] read?
A: -0.0758 (inactive)

Q: What about the composite z-score (XIP peptide (Xip251-270)) of the same compound?
A: 0.258

Q: What about the z-score [2] of the same compound?
A: -0.383

Q: What about the z-score [3] of the same compound?
A: -2.11 (inactive)

Q: What about the z-score [4] of the same compound?
A: 0.058 (inactive)

Q: What about the z-score [5] of the same compound?
A: -0.173 (inactive)

Q: Which composite z-score [1] does the source give for `NC(=O)N1C(=O)C2C(C1=O)C1C=C(CCCO)C2C(C2CC2)N1Cc1cccc(OC(F)(F)F)c1` (stereo unspecified) here?
A: 0.198 (inactive)

Q: What about the composite z-score (XIP peptide (Xip251-270)) of the same compound?
A: -0.341

Q: What about the z-score [2] of the same compound?
A: 1.17

Q: And the z-score [3]?
A: -8.76 (active)

Q: And the z-score [4]?
A: 0.791 (inactive)

Q: What about the z-score [5] of the same compound?
A: 0.384 (inactive)

Q: With `CCCCC(=C=CC[C@H](O)c1ccc(OCCO)cc1)C[C@H](O)c1cc(Cl)cc(Cl)c1O` as the compound, how does the composite z-score [1] read?
A: -0.0399 (inactive)

Q: What about the composite z-score (XIP peptide (Xip251-270)) of the same compound?
A: 0.416

Q: And the z-score [2]?
A: -1.51

Q: And the z-score [3]?
A: -2.25 (inactive)

Q: What about the z-score [4] of the same compound?
A: -0.0695 (inactive)

Q: What about the z-score [5] of the same compound?
A: -0.301 (inactive)

Q: For `C[C@]1(C(=O)NCC(F)(F)F)c2ccccc2C(=O)N(Cc2ccccc2)[C@H]1c1ccc(CO)cc1`, which composite z-score [1] is on record?
A: 0.636 (inactive)

Q: What about the composite z-score (XIP peptide (Xip251-270)) of the same compound?
A: -0.0904

Q: What about the z-score [2] of the same compound?
A: 0.169

Q: And the z-score [3]?
A: -4.07 (inactive)

Q: What about the z-score [4] of the same compound?
A: -0.301 (inactive)

Q: And the z-score [5]?
A: -0.232 (inactive)

Q: For `CC(C)[C@H]1NC(=O)[C@@]23C(=O)N[C@@H](Cc4ccccc4)C2[C@H](C)[C@@]2(C)O[C@H]2C3/C=C/CCC/C=C/CNC(=O)[C@H](Cc2ccccc2)NC1=O` (stereo partly specified), which composite z-score [1] is on record?
A: 0.621 (inactive)

Q: What about the composite z-score (XIP peptide (Xip251-270)) of the same compound?
A: 0.741

Q: What about the z-score [2] of the same compound?
A: -1.83

Q: And the z-score [3]?
A: -6.22 (inactive)

Q: And the z-score [4]?
A: -0.165 (inactive)

Q: And the z-score [5]?
A: -0.0036 (inactive)

Q: Which results are given for `COCCOC(=O)N1C(=O)[C@@]2(c3ccccc31)[C@H](c1ccc(OCCO)cc1)N1[C@H](c3ccccc3)[C@H](c3ccccc3)OC(=O)[C@H]1[C@@H]2C(=O)N1CCCCCCC1`?
A: composite z-score [1]: 8.16 (active); composite z-score (XIP peptide (Xip251-270)): 1.04; z-score [2]: -2.08; z-score [3]: -15.8 (active); z-score [4]: -0.17 (inactive); z-score [5]: 0.128 (inactive)

Q: What does the source list for `O=C(NCC(O)CO)[C@@]1(CCS(=O)(=O)c2ccccc2)COC(c2ccc(OCCCO)cc2)=N1` (stereo partly specified)?
A: composite z-score [1]: -0.119 (inactive); composite z-score (XIP peptide (Xip251-270)): 0.696; z-score [2]: -0.475; z-score [3]: -5.1 (inactive); z-score [4]: -0.275 (inactive); z-score [5]: -0.556 (inactive)

Q: What does the source list for `C=C[C@H](C)[C@H](OC(=O)Nc1ccc(OC)cc1)c1ccc(OCCO)cc1`?
A: composite z-score [1]: 0.526 (inactive); composite z-score (XIP peptide (Xip251-270)): -0.0503; z-score [2]: -1.15; z-score [3]: -4.59 (inactive); z-score [4]: -0.806 (inactive); z-score [5]: -0.261 (inactive)

Q: For `CCOC(=O)C1=CCN(S(=O)(=O)c2ccc(C)cc2)C1c1ccccc1` (stereo unspecified), which composite z-score [1] is on record?
A: 0.866 (inactive)

Q: And the composite z-score (XIP peptide (Xip251-270))?
A: 0.805

Q: And the z-score [2]?
A: -0.584

Q: And the z-score [3]?
A: -3.71 (inactive)

Q: And the z-score [4]?
A: 0.607 (inactive)

Q: And the z-score [5]?
A: 0.346 (inactive)

Q: Which composite z-score [1] does the source give for `COCC(=C=CC[C@@H](O)c1cccc(OCCO)c1)CCO` here?
A: 1.14 (inactive)

Q: What about the composite z-score (XIP peptide (Xip251-270)) of the same compound?
A: -0.347

Q: What about the z-score [2] of the same compound?
A: -0.315

Q: And the z-score [3]?
A: -1.85 (inactive)

Q: And the z-score [4]?
A: -1.38 (inactive)

Q: What about the z-score [5] of the same compound?
A: -0.0691 (inactive)

Q: What does the source list for `CCOC(=O)C[C@H]1[C@H](OC(=O)c2ccccc2-c2ccccc2)[C@@H](NC(=O)c2ccccc2)c2cc(OCCCO)ccc2N1C(=O)c1ccccc1`?
A: composite z-score [1]: -0.101 (inactive); composite z-score (XIP peptide (Xip251-270)): -0.127; z-score [2]: -1.39; z-score [3]: -4.85 (inactive); z-score [4]: 0.972 (inactive); z-score [5]: 0.528 (inactive)

Q: Which composite z-score [1] does the source give for `CN1C(=O)C2C(C1=O)C1C=C(CCCO)C2C(C2CC2)N1Cc1cc2c(cc1Br)OCO2` (stereo unspecified) here?
A: 1.34 (inactive)

Q: And the composite z-score (XIP peptide (Xip251-270))?
A: 0.891

Q: And the z-score [2]?
A: -1.2

Q: What about the z-score [3] of the same compound?
A: -7.89 (inactive)

Q: And the z-score [4]?
A: 0.498 (inactive)

Q: And the z-score [5]?
A: 0.27 (inactive)
